The results in this text go back to PubChem BioAssay (NCI).

Among the test systems are HCT-15 colon; HT29 colon; SNB-75 CNS; SNB-19 CNS; U251 CNS; PC-3 prostate; SK-MEL-5 melanoma; UACC-62 melanoma; LOX IMVI melanoma; SK-MEL-28 melanoma; EKVX NSCLC; SN12C renal; UO-31 renal; TK-10 renal; ACHN renal; CAKI-1 renal; A498 renal; CCRF-CEM leukemia; MOLT-4 leukemia; SK-MEL-2 melanoma.
Common to all, as to assay: NCI-60 one-dose screen, 48 h (100 = growth as untreated, 0 = no growth, -100 = all killed)
Details in all cases: 10 µM unless noted

Molecules are shown by their SMILES. Compounds without any hit were thinned out: in the full panel of roughly 83,000, 20% have a hit.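 Interpretation: 100, growth as untreated; towards 0, rising growth inhibition; 0, no net growth; 0 to -100, cell death. Compounds scoring below 10 were considered active.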 Values without a mark were called inactive. Activity calls are given as the source filed them.

Take `CCOC(=O)c1c(C)c2c(n1C)CSc1cc(S(=O)(=O)c3ccccc3)c(=O)[nH]c1-2`: the growth in the assay on HCT-15 colon is 24.7% [100 µM]; with HT29 colon it was 0.904% [100 µM] (active); in the assay with SNB-75 CNS, 32.1% [100 µM]; in the assay with SNB-19 CNS, 43.3% [100 µM]; in the assay on U251 CNS it was 35.7% [100 µM]; in the assay with PC-3 prostate it was 15.9% [100 µM]. In addition, the growth in the assay with SK-MEL-5 melanoma is -6.57% [100 µM] (active); in the assay with UACC-62 melanoma, 1.08% [100 µM] (active); with LOX IMVI melanoma, 31.9% [100 µM]; in the assay on SK-MEL-28 melanoma it was 41% [100 µM]; in the assay with EKVX NSCLC, 14.7% [100 µM]; in the assay on SN12C renal, 24.8% [100 µM]. In addition, the growth is 22.7% [100 µM] with UO-31 renal; 24.8% [100 µM] with TK-10 renal; 25.9% [100 µM] in the assay with ACHN renal; 26.3% [100 µM] with CAKI-1 renal; 44.9% [100 µM] with A498 renal; 29.2% [100 µM] with CCRF-CEM leukemia. For the same compound, the growth in the assay with MOLT-4 leukemia is 41.5% [100 µM].

As for `C=C(CO)[C@@H]1CC[C@]2(COC3CCCCO3)CC[C@]3(C)[C@H](CC[C@@H]4[C@@]5(C)C=C(C=O)C(=O)C(C)(C)[C@@H]5CC[C@]43C)[C@@H]12` (stereo not given in full), the growth in the assay with HCT-15 colon was -90.5% (active); with HT29 colon, -83.6% (active); with SNB-75 CNS, -51.6% (active); with SNB-19 CNS it was -83.8% (active); in the assay with U251 CNS, -88.6% (active); in the assay on PC-3 prostate it was -82.5% (active). In addition, the growth with SK-MEL-5 melanoma is -95.1% (active); in the assay with LOX IMVI melanoma, -88.4% (active); in the assay with SK-MEL-28 melanoma, -71.3% (active); in the assay on SK-MEL-2 melanoma, -57.3% (active); with EKVX NSCLC, -82.8% (active); with SN12C renal, -67.3% (active). In addition, the growth in the assay on UO-31 renal was -96.9% (active); in the assay on TK-10 renal, -96.2% (active); in the assay on ACHN renal it was -100% (active); with CAKI-1 renal it was -76% (active); in the assay on A498 renal, -97.7% (active); in the assay on CCRF-CEM leukemia, -62.9% (active). The growth in the assay on MOLT-4 leukemia is -32.2% (active).

For `CC(C)=CC(=O)N[C@@H]1CC2CCC3C(CC[C@@]4(C)C3CC[C@@H]4C(C)N(C)C)[C@@]2(C)C[C@@H]1O` (stereo not given in full), the growth in the assay with HCT-15 colon is 2.93% (active); in the assay on HT29 colon, -4.96% (active); in the assay with SNB-75 CNS, 56.1%; in the assay with SNB-19 CNS it was 86.3%; with U251 CNS, 56.7%; in the assay on PC-3 prostate it was 44.6%. For the same compound, the growth in the assay on SK-MEL-5 melanoma is 10.1%; in the assay with UACC-62 melanoma, 44.6%; in the assay with LOX IMVI melanoma, 1.62% (active); with SK-MEL-28 melanoma, -28% (active); in the assay with EKVX NSCLC, 32.9%; in the assay on SN12C renal, 71.3%. Besides, the growth is 10.1% in the assay on UO-31 renal; 84.5% with TK-10 renal; 69.6% in the assay with ACHN renal; 76.6% in the assay with CAKI-1 renal; 67.2% in the assay on A498 renal; 30% in the assay with CCRF-CEM leukemia. In addition, the growth with MOLT-4 leukemia is -7.31% (active).

Turning to `Cc1ncc(C(=O)Nc2ccc(CN3CCN(C)CC3)c(C(F)(F)F)c2)cc1C#Cc1cnc(N)c2cnccc12`, the growth in the assay on HCT-15 colon was 6.59% (active); in the assay on HT29 colon it was -43.1% (active); in the assay on SNB-75 CNS it was -90.6% (active); with SNB-19 CNS, 23.1%; with U251 CNS it was -20.7% (active); in the assay on PC-3 prostate, 41.7%. Moreover, the growth is -20.8% (active) in the assay with SK-MEL-5 melanoma; -65.2% (active) in the assay on UACC-62 melanoma; -90.1% (active) with LOX IMVI melanoma; -0.469% (active) in the assay with SK-MEL-28 melanoma; 21.5% with EKVX NSCLC; 11.7% in the assay with SN12C renal. For the same compound, the growth in the assay with UO-31 renal is -30.1% (active); in the assay with TK-10 renal it was -22.6% (active); in the assay with ACHN renal, -21.6% (active); with CAKI-1 renal, -91.5% (active); in the assay with A498 renal it was -90.5% (active); in the assay with CCRF-CEM leukemia, 10.3%. Also, the growth in the assay with MOLT-4 leukemia is 13%.

For `Cc1nc2ccccc2c(/C=C/c2ccc(C(F)(F)F)cc2)c1C(=O)/C=C/c1ccccc1`, the growth with HCT-15 colon is -49.4% (active); in the assay with HT29 colon, -29.2% (active); in the assay with SNB-75 CNS, 31.3%; in the assay on SNB-19 CNS, -66.5% (active); in the assay on U251 CNS, -84.1% (active); with PC-3 prostate, 12%. Also, the growth in the assay on SK-MEL-5 melanoma is -79% (active); with LOX IMVI melanoma, -92.2% (active); in the assay on SK-MEL-28 melanoma, -52.2% (active); in the assay with EKVX NSCLC, 8.76% (active); in the assay on SN12C renal, -25.9% (active); in the assay with UO-31 renal it was -96.1% (active). The growth is 7.75% (active) with TK-10 renal; -54.6% (active) in the assay on ACHN renal; 0.887% (active) with CAKI-1 renal; -31.4% (active) in the assay with A498 renal; 5.84% (active) with CCRF-CEM leukemia; 4.86% (active) in the assay with MOLT-4 leukemia.

On to `Oc1c(I)cc(-c2nc3ccccc3s2)cc1CN(Cc1ccccn1)Cc1ccccn1`, for which the growth is 22% in the assay with HCT-15 colon; 21.3% with HT29 colon; 40.1% with SNB-75 CNS; 20.9% with SNB-19 CNS; 8.16% (active) in the assay with U251 CNS; 28.3% in the assay on PC-3 prostate. The growth was -78.3% (active) in the assay with SK-MEL-5 melanoma; 3.14% (active) in the assay on LOX IMVI melanoma; 37.5% in the assay on SK-MEL-28 melanoma; 14.8% in the assay with SK-MEL-2 melanoma; 8.07% (active) in the assay with EKVX NSCLC; 17.3% with SN12C renal. For the same compound, the growth is -26.6% (active) with UO-31 renal; 14.5% with TK-10 renal; 8.93% (active) in the assay on ACHN renal; 5.39% (active) with CAKI-1 renal; 18.1% in the assay on A498 renal; 7.86% (active) in the assay on CCRF-CEM leukemia. In addition, the growth in the assay with MOLT-4 leukemia was 0.129% (active).

Turning to `C[C@H]1[C@H](C)CC[C@]2(C(=O)O)CC[C@]3(C)C(=CC[C@@H]4[C@@]5(C)C[C@@H](Cc6cn([C@@H]7O[C@H](CO)[C@@H](O)[C@H](O)[C@H]7O)nn6)[C@H](O)C(C)(C)[C@@H]5CC[C@]43C)[C@H]12`, the growth in the assay with HCT-15 colon is 102%; with HT29 colon, 98.4%; with SNB-75 CNS, 88%; in the assay with SNB-19 CNS it was 98.8%; in the assay with U251 CNS, 92.9%; in the assay with SK-MEL-5 melanoma, 94.2%. Further, the growth is 98.4% in the assay with UACC-62 melanoma; 99% in the assay on LOX IMVI melanoma; 101% in the assay on SK-MEL-28 melanoma; 99.9% in the assay with SK-MEL-2 melanoma; 96.8% in the assay on EKVX NSCLC; 97.1% in the assay with SN12C renal. Further, the growth in the assay on UO-31 renal was 91.8%; with TK-10 renal, 89.2%; in the assay with ACHN renal, 99.2%; in the assay with CAKI-1 renal, 97.2%; in the assay on A498 renal, 80.7%; in the assay on CCRF-CEM leukemia it was 99.3%. Besides, the growth in the assay on MOLT-4 leukemia was 94.2%.

Consider `CCCCCCCCn1ccc2cc(NC(=O)Cn3cc(CN4CCN(CC)CC4)nn3)ccc21`, for which the growth is 22.5% in the assay with HCT-15 colon; -26.4% (active) with HT29 colon; 87.5% with SNB-75 CNS; 61.4% in the assay on SNB-19 CNS; 5.79% (active) in the assay with U251 CNS; 78.1% in the assay with SK-MEL-5 melanoma. Besides, the growth in the assay with UACC-62 melanoma was -78.2% (active); with LOX IMVI melanoma, -74.5% (active); with SK-MEL-28 melanoma, 80.5%; in the assay with SK-MEL-2 melanoma, 101%; with EKVX NSCLC, 88%; with SN12C renal, 64.1%. Further, the growth with UO-31 renal was 47.5%; with TK-10 renal it was 99.2%; in the assay on CAKI-1 renal, 69.6%; in the assay on A498 renal, 90.5%; in the assay with CCRF-CEM leukemia, -41.2% (active); in the assay on MOLT-4 leukemia, 39.3%.
